Most compounds without a hit are left out; they make up all but 1.5% or so of the library.
MLLE-PAM2 inh: inhibitors of PABP1 MLLE–PAM2 peptide binding, primary screen, biochemical, fluorescence polarization, FITC-PAM2, GST-MLLE. Polyadenylate-binding protein 1 (Homo sapiens), P11940. inhibition, % at 20 µM. 360,000 tested, 0.36% active. AID 588489, 2011; in the data active = inhibition above about 35%, passing the limit was not always enough;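 also: plate controls were DMSO wells with GST-MLLE for no effect and wells lacking GST-MLLE protein for full effect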
eIF4E 4G PPI: eIF4E–eIF4G protein interaction inhibitors, primary screen, biochemical, uHTS, TR-FRET, eIF4GI fragment; Eukaryotic translation initiation factor 4E (Mus musculus) + Eukaryotic translation …; TR-FRET eIF4E-eIF4GI(517-606) binding, 2 h; inhibition, % at 21.7 µM; 220,000 tested, 0.37% active; AID 782, 2007;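 active = inhibition above about 30%, limit read from the data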;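 also: 0% = full FRET control wells and 100% = background wells lacking eIF4GI fragment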
eIF4H FP inh: human eIF4H binding inhibitors, primary screen, translation initiation inhibitor project, biochemical, uHTS, fluorescence polarization | 290,000 tested, 0.94% active | Eukaryotic translation initiation factor 4H (Homo sapiens), Q15056 | inhibition, % at 35 µM | eIF4H fluorescence polarization binding assay | AID 2012, 2009;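 also: calls also rest on retests at 20 µM and on dose response follow-up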
PABP FP inh: PABP poly(A) RNA binding inhibitors, primary screen, biochemical, fluorescence polarization, uHTS; Polyadenylate-binding protein 1 (Homo sapiens), P11940; calls only at 35 µM; 290,000 tested, 1% active;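 also: calls also rest on retests at 20 µM and on dose response follow-up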
An asterisk follows results filed as active; i = inactive; u = inconclusive; x = not tested or not shown; + = active, no number; [ ] = remark or other dose. Unless noted, no rule for the calls is given here.

SMILES | MLLE-PAM2 inh | eIF4E 4G PPI | eIF4H FP inh | PABP FP inh
CCc1nc2c(OCc3ccc(OC(F)F)cc3)cccn2c1N(C)C(=O)c1cccs1 | 0 | x | x | x
CCc1ccc(S(=O)(=O)/N=C2/C=C(Sc3ncn[nH]3)C(=O)c3ccccc32)cc1 | 46* | 32*[fluorescence artefact?] | -3 | i
Nc1ccn(Cc2ccccc2)n1 | -8 | 0 | -9 | i
Nc1c(C(=O)N/N=C/c2cccnc2)oc2nc(-c3ccccc3)cc(-c3ccco3)c12 | -58 | 5 | u | u
CCCc1cc(=O)oc2cc(OC3CCCCC3=O)ccc12 (configuration not stated) | -2 | x | 89* | +
CCN(CC)c1ccc(C=N/C(C#N)=C(\N)C#N)cc1 | -91 | -1 | u | +
CC(C)CC1C(=O)N(Cc2cn(CCC3OCCO3)nn2)CCS(=O)(=O)N1Cc1ccc(-c2ccc(F)nc2)cc1 (configuration not stated) | 0 | x | x | x
O=C(C=CC=Cc1ccccc1)c1ccc([N+](=O)[O-])cc1 | -20 | x | x | x
Cc1sc2nc(SCC(=O)c3cc(C)n(CC4CCCO4)c3C)n(C(C)C)c(=O)c2c1C (configuration not stated) | -25 | -9 | 65* | +
O=C(O)c1cccc(-c2ccc(/C=c3/sc4nc5ccccc5n4c3=O)o2)c1 | -134 | 39* | 60 | i
CCn1c2ccccc2c2nnc(SCc3ccc(C(=O)OC)o3)nc21 | 41* | 1 | -3 | i
CCCCN1C(=O)C(CC(=O)NCCCN(C)C)CC(C(=O)N(C)C)=C1C (configuration not stated) | 1 | x | x | x
COc1ccc(C2C3=C(CCCC3=O)N(CC(=O)O)C3=C2C(=O)CCC3)cc1Cl | 7 | x | 11 | i
Cc1cccc(C)c1OCC(=O)N/N=C/C=C/c1ccco1 | 10 | 0 | 88 | i
C[C@@H]1CN([C@H](C)CO)C(=O)CCCn2nncc2CO[C@@H]1CN(C)S(=O)(=O)c1ccc(F)cc1 | -4 | x | x | x
Cc1cc(=O)n(-c2ccc(C(=O)O)cc2)[nH]1 | 8 | -2 | 65* | +
Cc1c(C(=O)NCc2ccc(F)cc2)sc(=O)n1Cc1ccc(Cl)c(Cl)c1 | -15 | x | x | x
CCn1c(C)c(C(=O)c2ccccc2)c(C#N)c1C(=O)O | 3 | x | 1 | i
CCc1nc2ccc(C(=O)N3CCN(S(=O)(=O)CC)CC3)cn2c1N(CC)Cc1cccc(Br)c1 | -12 | x | x | x
COc1ccc(C(O)c2nc(-c3ccc(N(C)C)cc3)cs2)cc1 (configuration not stated) | -6 | x | x | x
COc1cccc(CN2CCC2(C)C(=O)Nc2cccc(NS(C)(=O)=O)c2)c1OC (configuration not stated) | -3 | x | x | x
O=C(CSc1nc2ccccc2c(=O)n1-c1ccccc1)N1CCc2ccccc2C1 | -4 | 4 | -5 | i
Cc1ccc(SC(=O)c2c(C)noc2-c2cc(C)on2)cc1 | 41* | 1 | -6 | i
Cc1ccc(NC(=O)COc2ccc(/C=C3/SC(=Nc4ccccc4)N(Cc4cccnc4)C3=O)cc2)cc1 | -18 | 4 | 58* | +
COc1cccc(CN2CCC(C(=O)N3CCN(c4ccccc4F)CC3)CC2)c1 | -1 | 3 | 61* | i
SMILES | MLLE-PAM2 inh | eIF4E 4G PPI | eIF4H FP inh | PABP FP inh
CN1C(=O)N(C)c2ccc(C=O)c3cccc1c23 | 58* | -6 | u | i
Cc1c(P(=O)(c2ccccc2)c2ccccc2)c2ccccc2n1C | -37 | x | x | x
O=C(O)c1ccccc1C(=O)N1CCN(c2ccccc2)CC1 | 1 | -1 | -8 | i
COc1ccc(S(=O)(=O)NC(=O)C2(C)CCN2C(=O)CC2CC2)cc1 (configuration not stated) | -6 | x | x | x
Cc1ccc(C)c(N2CCN(C(=O)C(Cc3ccccc3)n3cccc3)CC2)c1 (configuration not stated) | 13 | 67*[fluorescence artefact?] | -2 | i
CCOC(=O)C1CCN(C(=O)NS(=O)(=O)c2ccc(C)cc2)CC1 | 3 | -2 | 3.0* | +
CS(=O)(=O)Nc1cccc(-c2cc(NC=O)c3ncc(-c4ccc(F)cc4)n3c2)c1 | -32 | x | x | x
CN(Cc1ccccc1)Cc1cc(=O)oc2ccc3ccccc3c12 | -5 | x | x | x
Cc1ccc(NC(=O)C2C(c3ccccc3)C2(Cl)Cl)c(C)c1 (configuration not stated) | 4 | -7 | u | +
COc1ccc(-n2c(C)cc(/C=C(\C#N)C(=O)NCc3ccco3)c2C)cc1 | 14 | 5 | 57 | +
O=C(Cc1cccc2ccccc12)NC(NC(=S)Nc1ccccc1Cl)C(Cl)(Cl)Cl (configuration not stated) | 46* | 3 | -7 | i
O=C(NCC1CCCCC1)c1[nH]c(C(F)(F)F)nc1-c1ccccc1 | 8 | x | x | x
COc1cc(O)c(C(C)=O)c(CC(=O)O)c1 | 2 | -14 | 96* | +
CC(C)C1(C2CCCC2)NC(=O)NC1=O (configuration not stated) | 9 | x | x | x
CCOC(=O)c1c(-c2ccc(C)o2)csc1NC(=O)CSc1nncs1 | 38 | 3 | 28 | i
COC(=O)c1ccccc1NC(=O)c1ccc2c(c1)OCCO2 | -3 | 16 | -2 | i
CSc1nc(N(C)CCO)c2sc3nc(-c4ccco4)c4c(c3c2n1)CCC4 | 9 | 26 | 79* | +
O=c1cccccc1NN=C1CCCCC1 | -16 | -4 | 82* | +
O=C(O)C(Cc1ccccc1)N1C(=O)C2C3CCC(C3)C2C1=O (configuration not stated) | 1 | x | x | x
Cc1cc(-c2csc(N)n2)c(C)n1C | 22 | 4 | 118* | +
O=C(O)CSc1cc(C(=O)c2ccccc2O)cn2c(=O)c3c(-c4ccccc4)csc3nc12 | -23 | 17 | 68 | +
COc1ccc(-c2cc(C(=O)NCc3ccc(F)cc3)[nH]n2)c(C)c1 | 5 | x | x | x
O=C1NC(=Nc2ccc3ccccc3c2)S/C1=C/c1ccco1 | -78 | 7 | 80* | i
Cc1cc(C)c(S(=O)(=O)N2CCN(C(=O)CC(C)n3nc(C)nc3C)CC2)c(C)c1 (configuration not stated) | 6 | x | x | x
O=c1c2ccccc2n2c(-c3ccc(F)cc3)nnc2n1Cc1ccccc1 | -15 | -1 | 53* | +
CCN(CC)S(=O)(=O)c1cc(F)ccc1OC | 7 | 35* | -3 | i
CC1CCN(C(=O)Cn2c(=O)n(-c3ccc(F)cc3)c(=O)c3sccc32)CC1 | 3 | 4 | 0 | i
Cc1ccccc1-n1c(C)cc(/C=C(\C#N)C(=O)NCC2CCCO2)c1C (configuration not stated) | 4 | 12 | 88* | +
CCCCCCc1nc2nc(Cl)c(Cl)nc2[nH]1 | 5 | x | x | x

Assay outcomes as filed in PubChem BioAssay.
